From PubChem BioAssay (Tox21) come the findings set out here.

Each structure is given as a SMILES string. “And” between values parts separate entries of the source, which are not always exact repeats. Equal entries are not always repeated. Results filed as inconclusive are left out. A structure can be active in one record and inactive in another. The source made the active and inactive calls. Unless noted, calls follow the shape of the dose curve; as a rule, active = well fitted curve in the direction sought with a large enough effect in the repeat runs; inconclusive = weak or mixed curves; inactive = no such curve, though single readings can be large; an effect the other way counts as inactive or inconclusive.

Experiment [1] can be described thus: qHTS assay to identify small molecule antagonists of the estrogen receptor alpha (ER-alpha) signaling pathway - cell viability counter screen (AID 743074; calls by dose curve;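 also: HEK293 cells carrying ER-alpha-UAS-bla reporter stimulated with 17beta-estradiol; nearly all actives have a fitted effect of over 45% in size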; also: potency is read from the fitted curve at half-maximal effect).
Experiment [2] deals with Estrogen receptor (Homo sapiens) (UniProt P03372). The experiment is described as follows: qHTS assay to identify small molecule agonists of the estrogen receptor alpha (ER-alpha) signaling pathway using the BG1 cell line (AID 743079). Also: nearly all actives have a fitted effect of over 20% in size. For orientation: Quantitative high-throughput screening tests each substance at several concentrations.
Experiment [3] can be described thus: qHTS assay to identify small molecule antagonists of the estrogen receptor alpha (ER-alpha) signaling pathway using the BG1 cell line (AID 743080; calls by dose curve;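 also: BG1 cells stimulated with 17beta-estradiol alongside compound; nearly all actives have a fitted effect of over 25% in size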; also: potency is read from the fitted curve at half-maximal effect). An outline of the steps:
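Quantitative HTS on the Tox21 10K library: BG1 cells with endogenous ER-alpha and ERE-luciferase reporter, 17beta-estradiol stimulation, 21.5 h compound exposure, luminescence endpoint with parallel fluorescence cytotoxicity counter-read.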

A short description of experiment [4]: qHTS assay to identify small molecule antagonists of the estrogen receptor alpha (ER-alpha) signaling pathway using the BG1 cell line - cell viability counter screen (AID 743081).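 Also: compound given together with 17beta-estradiol as the ER stimulus; nearly all actives have a fitted effect of over 45% in size.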 Also: potency is read from the fitted curve at half-maximal effect.
A further experiment deals with Aromatase (Homo sapiens) (UniProt P11511). Description: qHTS assay to identify aromatase inhibitors (AID 743083). Also: nearly all actives have a fitted effect of over 55% in size. Also: potency is read from the fitted curve at half-maximal effect.
Experiment [5] can be described thus: qHTS assay to identify aromatase inhibitors - cell viability counter screen (AID 743084).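 Also: cells stimulated with testosterone during compound exposure; nearly all actives have a fitted effect of over 55% in size.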 Also: potency is read from the fitted curve at half-maximal effect.
Experiment [6] concerns the target Aryl hydrocarbon receptor (Homo sapiens) (UniProt P35869). The experiment is described as follows: qHTS assay to identify small molecule that activate the aryl hydrocarbon receptor (AhR) signaling pathway (AID 743085). Also: nearly all actives have a fitted effect of over 15% in size. Also: potency is read from the fitted curve at half-maximal effect.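 As to activation: HG2L7.5c1 human HepG2 liver cells with stably integrated DRE-driven firefly reporter; series mostly up to about 70 µM.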 An outline of the steps: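 Steps: seed HepG2-AhR-luc cells; allow 5 h at 37C; pin-transfer test compound or vehicle; incubate 24 h at 37C; add viability dye (30 min, 37C) and read fluorescence; add luciferase substrate (30 min, RT) and read luminescence.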

The nature of experiment [7]: qHTS assay to identify small molecule that activate the aryl hydrocarbon receptor (AhR) signaling pathway - cell viability counter screen (AID 743086). Also: nearly all actives have a fitted effect of over 45% in size. Also: potency is read from the fitted curve at half-maximal effect. An outline of the steps:
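Cytotoxicity counter screen: CellTiter-Fluor signal (30 min, 37 C) in 4000 HepG2 cells/well carrying the DRE-luciferase reporter, following 24 h compound exposure at 37 C.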

Experiment [8] is described as follows: qHTS assay to identify small molecule antagonists of the peroxisome proliferator-activated receptor gamma (PPARg) signaling pathway - cell viability counter screen (AID 743194). Also: nearly all actives have a fitted effect of over 55% in size. Also: potency is read from the fitted curve at half-maximal effect. An outline of the steps:
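Viability was measured as CellTiter-Glo luminescence in GeneBLAzer PPARg UAS-bla HEK293H cells. These cells had been exposed 17 h at 37 C to compounds together with rosiglitazone at 50 nM final, with the beta-lactamase readout taken in the same wells.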

Experiment [9] can be described thus: qHTS assay for small molecule agonists of the antioxidant response element (ARE) signaling pathway (AID 743202; active = well fitted activation curve with a large enough effect in the signal ratio in the repeat runs, not every such curve was filed as active; the % refers to the signal ratio; also: potency is read from the fitted curve at half-maximal effect). An outline of the steps:
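An ARE-responsive beta-lactamase gene stably integrated in HepG2 cells serves as reporter. After 5 h plating and 16 h compound incubation at 37 C, fluorescence of the B/G FRET substrate was measured.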

Experiment [10] is described as follows: qHTS assay for small molecule agonists of the antioxidant response element (ARE) signaling pathway - cell viability counter screen (AID 743203; calls by dose curve; also: nearly all actives have a fitted effect of over 55% in size; also: potency is read from the fitted curve at half-maximal effect). An outline of the steps: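 CellSensor ARE-bla HepG2 cells, 2,000 per well, rested 5 hrs at 37C/5% CO2, then exposed to compound in DMSO for 16 hrs; viability read as CellTiter-Glo luminescence after 30 min at room temperature, in the reporter wells.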

The nature of experiment [11]: qHTS assay for small molecule activators of the heat shock response signaling pathway - cell viability counter screen (AID 743209). Also: nearly all actives have a fitted effect of over 50% in size. Also: potency is read from the fitted curve at half-maximal effect. An outline of the steps: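 CellSensor HSE-bla HeLa cells, plated overnight at 37 C/5% CO2, were exposed to compounds in DMSO for 5 h at 37 C. Viability was then read in the same wells by CellTiter-Glo luminescence after 30 min at room temperature.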

Experiment [12] in a line: qHTS assay to identify small molecule agonists of the peroxisome proliferator-activated receptor delta (PPARd) signaling pathway - cell viability counter screen (AID 743211). Also: nearly all actives have a fitted effect of over 55% in size. Also: potency is read from the fitted curve at half-maximal effect. An outline of the steps:
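Viability of GeneBLAzer PPARd UAS-bla HEK293H cells was assessed after 17 h compound incubation at 37C, using CellTiter-Glo reagent added after the reporter read and luminescence recorded 30 min later.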

Experiment [13] relates to thyroid hormone receptor (rat, GH3 cells). Description: qHTS assay to identify small molecule agonists of the thyroid receptor (TR) signaling pathway (AID 743066; calls by dose curve).
The target in experiment [14] is Peroxisome proliferator-activated receptor gamma (Homo sapiens) (UniProt P37231). The experiment is described as follows: qHTS assay to identify small molecule agonists of the peroxisome proliferator-activated receptor gamma (PPARg) signaling pathway (AID 743094; active = well fitted activation curve with a large enough effect in the signal ratio in the repeat runs, not every such curve was filed as active; the % refers to the signal ratio; also: potency is read from the fitted curve at half-maximal effect). An outline of the steps:
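GeneBLAzer PPARg UAS-bla HEK293H cells carrying a stably integrated beta-lactamase reporter were pre-incubated 5 h at 37C, then exposed to compounds in DMSO for 17 h at 37C; LiveBLAzer B/G FRET substrate was added for 1 h at room temperature and fluorescence read.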

For experiment [15], the target named is Estrogen receptor (Homo sapiens) (UniProt P03372). The experiment is described as follows: qHTS assay to identify small molecule antagonists of the estrogen receptor alpha (ER-alpha) signaling pathway (AID 743069; active = well fitted curve in the direction sought with a large enough effect in the signal ratio in the repeat runs, not every such curve was filed as active; the % refers to the signal ratio; also: potency is read from the fitted curve at half-maximal effect). An outline of the steps: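 Compound effects are measured against 17beta-estradiol stimulation in HEK293 cells with a UAS-controlled beta-lactamase reporter for ER-alpha. Exposure lasts 18 hr at 37C; LiveBLAzer B/G FRET substrate follows for 2 hr at room temperature.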

Experiment [16] is described as follows: qHTS assay for small molecule activators of the heat shock response signaling pathway (AID 743210; active = well fitted activation curve with a large enough effect in the signal ratio in the repeat runs, with a control signal flat, not every such curve was filed as active; the % refers to the signal ratio;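 also: HeLa cells with beta-lactamase reporter driven by heat shock elements; series mostly up to about 63 µM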). An outline of the steps:
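In HSE-bla HeLa cells, 5 h compound incubation (37 C) precedes addition of LiveBLAzer B/G substrate; after 2.5 h at room temperature, fluorescence intensity indicates reporter induction.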

Experiment [17] addresses Estrogen receptor (Homo sapiens) (UniProt P03372). Description: qHTS assay to identify small molecule agonists of the estrogen receptor alpha (ER-alpha) signaling pathway (AID 743075; calls by dose curve).
Experiment [18] addresses Peroxisome proliferator-activated receptor gamma (Homo sapiens) (UniProt P37231). The experiment is described as follows: qHTS assay to identify small molecule antagonists of the peroxisome proliferator-activated receptor gamma (PPARg) signaling pathway (AID 743191; calls by dose curve; also: series mostly up to about 63 µM; nearly all actives have a fitted effect of over 30% in size). An outline of the steps:
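Beta-lactamase reporter under UAS control in HEK293H PPARg-bla cells; compound treatment 17 h at 37C. Read-out: fluorescence intensity after 1 h room-temperature incubation with LiveBLAzer B/G FRET substrate.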

Chain of Aryl hydrocarbon receptor (Homo sapiens) (P35869 whole entry, looked up): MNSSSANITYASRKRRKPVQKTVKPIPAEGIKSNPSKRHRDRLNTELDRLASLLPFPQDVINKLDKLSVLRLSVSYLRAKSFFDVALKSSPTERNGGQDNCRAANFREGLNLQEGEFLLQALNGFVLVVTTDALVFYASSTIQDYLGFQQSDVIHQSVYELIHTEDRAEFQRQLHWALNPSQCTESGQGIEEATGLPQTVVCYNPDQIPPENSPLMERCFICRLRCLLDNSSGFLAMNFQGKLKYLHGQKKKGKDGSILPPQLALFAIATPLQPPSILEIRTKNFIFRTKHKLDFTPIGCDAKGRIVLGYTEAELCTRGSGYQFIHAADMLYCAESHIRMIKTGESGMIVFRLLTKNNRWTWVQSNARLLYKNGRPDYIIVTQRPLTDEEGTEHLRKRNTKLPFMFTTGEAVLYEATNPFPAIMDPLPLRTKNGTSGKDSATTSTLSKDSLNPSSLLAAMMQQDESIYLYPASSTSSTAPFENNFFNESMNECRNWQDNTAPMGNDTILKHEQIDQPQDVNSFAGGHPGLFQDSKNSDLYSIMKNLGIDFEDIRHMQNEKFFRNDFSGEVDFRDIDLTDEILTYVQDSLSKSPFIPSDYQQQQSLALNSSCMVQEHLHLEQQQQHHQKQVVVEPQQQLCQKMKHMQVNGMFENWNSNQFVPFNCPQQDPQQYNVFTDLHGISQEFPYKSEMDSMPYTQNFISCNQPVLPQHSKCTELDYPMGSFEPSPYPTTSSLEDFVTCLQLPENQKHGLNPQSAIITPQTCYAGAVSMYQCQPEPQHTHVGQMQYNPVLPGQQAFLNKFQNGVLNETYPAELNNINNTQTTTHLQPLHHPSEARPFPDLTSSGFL
Chain of Peroxisome proliferator-activated receptor gamma (Homo sapiens) (P37231 whole entry, looked up): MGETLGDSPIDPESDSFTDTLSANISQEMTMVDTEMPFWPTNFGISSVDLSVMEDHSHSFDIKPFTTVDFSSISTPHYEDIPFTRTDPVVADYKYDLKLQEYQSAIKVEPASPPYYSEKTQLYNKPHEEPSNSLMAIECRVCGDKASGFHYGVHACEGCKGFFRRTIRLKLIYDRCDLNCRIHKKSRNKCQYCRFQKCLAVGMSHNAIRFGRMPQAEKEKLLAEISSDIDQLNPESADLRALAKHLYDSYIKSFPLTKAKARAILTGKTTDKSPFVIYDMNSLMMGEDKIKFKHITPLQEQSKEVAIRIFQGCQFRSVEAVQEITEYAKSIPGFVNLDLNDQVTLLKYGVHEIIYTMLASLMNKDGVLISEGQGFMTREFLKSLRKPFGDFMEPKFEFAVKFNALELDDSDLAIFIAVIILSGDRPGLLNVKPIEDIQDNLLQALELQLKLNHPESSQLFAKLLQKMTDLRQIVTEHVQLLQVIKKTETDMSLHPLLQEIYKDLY
Chain of Aromatase (Homo sapiens) (P11511 whole entry, looked up): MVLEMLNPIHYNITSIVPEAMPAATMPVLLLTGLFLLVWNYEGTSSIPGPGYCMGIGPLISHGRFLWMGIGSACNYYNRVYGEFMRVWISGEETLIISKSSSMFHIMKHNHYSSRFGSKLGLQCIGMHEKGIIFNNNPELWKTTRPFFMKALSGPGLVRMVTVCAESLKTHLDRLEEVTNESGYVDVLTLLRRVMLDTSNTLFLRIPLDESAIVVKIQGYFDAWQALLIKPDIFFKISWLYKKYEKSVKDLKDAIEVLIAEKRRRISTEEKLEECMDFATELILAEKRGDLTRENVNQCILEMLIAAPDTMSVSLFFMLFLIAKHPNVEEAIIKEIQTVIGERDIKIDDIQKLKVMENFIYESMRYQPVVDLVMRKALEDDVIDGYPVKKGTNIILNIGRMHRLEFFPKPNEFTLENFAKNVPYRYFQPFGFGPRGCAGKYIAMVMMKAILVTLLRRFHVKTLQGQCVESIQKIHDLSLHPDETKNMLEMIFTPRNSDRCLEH
Chain of Estrogen receptor (Homo sapiens) (P03372 whole entry, looked up): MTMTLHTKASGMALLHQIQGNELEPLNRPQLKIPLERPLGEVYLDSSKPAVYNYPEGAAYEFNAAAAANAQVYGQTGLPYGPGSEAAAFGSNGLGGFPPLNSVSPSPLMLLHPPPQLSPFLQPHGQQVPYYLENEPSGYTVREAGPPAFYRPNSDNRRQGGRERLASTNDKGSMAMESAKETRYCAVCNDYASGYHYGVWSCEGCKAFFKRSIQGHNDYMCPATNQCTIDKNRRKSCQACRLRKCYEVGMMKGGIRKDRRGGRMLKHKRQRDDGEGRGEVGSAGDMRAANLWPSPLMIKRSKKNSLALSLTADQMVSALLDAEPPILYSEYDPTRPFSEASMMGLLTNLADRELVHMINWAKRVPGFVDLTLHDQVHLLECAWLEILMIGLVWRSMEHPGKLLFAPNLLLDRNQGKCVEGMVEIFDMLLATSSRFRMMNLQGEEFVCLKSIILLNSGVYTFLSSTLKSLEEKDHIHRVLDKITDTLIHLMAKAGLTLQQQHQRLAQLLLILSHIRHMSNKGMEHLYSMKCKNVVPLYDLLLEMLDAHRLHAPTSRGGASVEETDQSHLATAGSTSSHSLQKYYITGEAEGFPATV

Regarding `c1ccc2c(c1)-c1cccc3c1c-2cc1ccccc13`, the Potency result (in experiment [1]; in experiment [2]; in experiment [3]; in experiment [4]; in the experiment with Aromatase (Homo sapiens); in experiment [5]) was “inactive” throughout. Further, the Potency entry in [7], in [8], in [10], in [11] and in [12] was “inactive” throughout. For the same compound, the Potency is 8.43 µM (active) and 6.86 µM (active) in experiment [6]; 1.34 µM (active) in experiment [9].

Regarding `NC(N)=NC(=O)Cc1c(Cl)cccc1Cl`, the Potency result (in [13]; in experiment [1]; in the experiment with Aromatase (Homo sapiens); in [5]; in [6]; in [7]) was “inactive” each time. For the same compound, the Potency entry in experiment [14], in experiment [8], in experiment [10] and in [11] was “inactive” each time.

Take `CCCCCCCCCCCCCC[P+](CCCC)(CCCC)CCCC`: the Potency in [15] is 21.9 µM [cytotoxic] (active); in experiment [1], 3.45 µM (active) and 8.71 µM (active); in experiment [3], 6.82 µM (active) and 4.86 µM (active); in [4], 17.1 µM (active) and 15.4 µM (active); with Aromatase (Homo sapiens), 7.65 µM (active) and 6.11 µM (active); in experiment [5], 17.1 µM (active) and 19.3 µM (active). In addition, the Potency is 68.2 µM (active) and 54.5 µM (active) in experiment [7]; 3.45 µM (active) and 3.47 µM (active) in [8]; 15.3 µM (active) and 10.9 µM (active) in experiment [10]; 6.88 µM (active) and 13.8 µM (active) in [11]; 6.88 µM (active) and 8.71 µM (active) in experiment [12]. In addition, the Potency entry in experiment [6] is “inactive”.

As for `NC12CC3CC(CC(C3)C1)C2`, the Potency result (in experiment [13]; in experiment [1]; in experiment [4]; with Aromatase (Homo sapiens); in experiment [5]; in experiment [6]) was “inactive” in each case. Moreover, the Potency entry in [7], in experiment [14], in [8], in experiment [9], in experiment [10] and in experiment [11] was “inactive” each time. Also, the Potency result in [12] was “inactive”.

`CC(C)(C)NCC(O)c1cc(O)cc(O)c1` (stereo not given): the Potency result (in experiment [13]; in [1]; in [4]; with Aromatase (Homo sapiens); in experiment [5]; in experiment [6]) was “inactive” each time. In addition, the Potency result in [7], in experiment [14], in experiment [8], in [9], in experiment [10] and in experiment [11] was “inactive” in each case. Also, the Potency result in experiment [16] and in experiment [12] was “inactive” each time.

Consider `CC(C)(C)NCC(O)COc1ccccc1OCC1CCCO1` (stereo not given), for which the Potency entry in [8], in [9], in experiment [10], in [11], in [16] and in experiment [12] was “inactive” each time.

Take `CCCCCCC(O)CCCCCCCCCCC(=O)O` (stereo not given): the Potency result (in experiment [13]; with Aromatase (Homo sapiens); in experiment [5]; in experiment [6]; in [7]; in [11]) was “inactive” throughout. In addition, the Potency result in experiment [16] is “inactive”. Besides, the Potency was 21.9 µM (active) in experiment [8]; 19.6 µM (active) and 19.5 µM (active) in experiment [12].

Take `CC(C)CCOCc1ccccc1`: the Potency result in experiment [15], in [1], in experiment [17], in experiment [2], in experiment [3] and in experiment [4] was “inactive” in each case. Besides, the Potency entry (with Aromatase (Homo sapiens); in experiment [5]; in experiment [6]; in experiment [7]; in experiment [14]; in experiment [18]) was “inactive” each time. The Potency entry in experiment [8], in experiment [9], in [10], in [11], in [16] and in [12] was “inactive” each time.

Turning to `Cc1ccnc2c1NC(=O)c1cccnc1N2C1CC1`, the Potency result (in [13]; in experiment [1]; in experiment [4]; with Aromatase (Homo sapiens); in experiment [5]; in [6]) was “inactive” each time. In addition, the Potency result in experiment [7], in experiment [14], in experiment [18], in experiment [8], in [9] and in experiment [10] was “inactive” in each case. The Potency entry in experiment [11], in experiment [16] and in [12] was “inactive” each time.

With `CC(C)(C)NC(=O)[C@@H]1CN(Cc2cccnc2)CCN1C[C@@H](O)C[C@@H](Cc1ccccc1)C(=O)N[C@H]1c2ccccc2C[C@H]1O`, the Potency result in [13], in experiment [1], in experiment [4], in experiment [6], in experiment [7] and in [8] was “inactive” throughout. Besides, the Potency entry in experiment [9], in experiment [10], in experiment [11], in experiment [16] and in [12] was “inactive” in each case. The Potency with Aromatase (Homo sapiens) was 29.8 µM (active) and inactive; in experiment [5], 26.6 µM (active).

Consider `Oc1c(Cl)cc(Cl)c(Cl)c1Cc1c(O)c(Cl)cc(Cl)c1Cl`, for which the Potency result in experiment [13], in experiment [4], in experiment [6] and in experiment [7] was “inactive” throughout. In addition, the Potency in experiment [1] is 24.5 µM (active) and 4.9 µM (active); in the experiment with Aromatase (Homo sapiens), 10.6 µM (active) and 5.43 µM (active) and 6.11 µM (active); in experiment [5], 6.09 µM (active); in experiment [8], 173 nM (active) and 977 nM (active) and 1.68 µM (active); in [10] it was 24.3 µM (active) and 8.63 µM (active) and 8.41 µM (active); in [11] it was 21.8 µM (active) and 21.9 µM (active) and inactive. The Potency in experiment [12] is 27.5 µM (active) and 13.3 µM (active).

On to `OCCN1CCNCC1`, for which the Potency entry (in experiment [15]; in [17]; in experiment [2]; in experiment [3]; in experiment [4]; with Aromatase (Homo sapiens)) was “inactive” throughout. In addition, the Potency entry in experiment [5], in experiment [6], in experiment [7], in experiment [14], in experiment [8] and in [9] was “inactive” in each case. Also, the Potency entry in [10], in experiment [11], in experiment [16] and in [12] was “inactive” throughout.

As to `O=C(O)Cn1cnnn1`, the Potency entry in experiment [18], in [8], in [9], in experiment [10], in experiment [11] and in experiment [16] was “inactive” each time.

As to `CN(C)c1ccc(C(=C2C=CC(=[N+](C)C)C=C2)c2ccccc2)cc1`, the Potency entry in [13] and in experiment [6] was “inactive” throughout. The Potency in [1] was 1.1 µM (active); in experiment [4] it was “inactive and 9.69 µM (active)”; with Aromatase (Homo sapiens), 243 nM (active); in experiment [5], 1.93 µM (active); in experiment [7], “inactive and 1.93 µM (active)”; in experiment [14], 26.8 µM (active). Besides, the Potency in experiment [8] is 61.7 nM (active) and 668 nM (active); in experiment [10], 545 nM (active) and 2.98 µM (active); in [12], 347 nM (active) and 1.33 µM (active).

Take `CC(=O)OCC1=C(C(=O)O)N2C(=O)[C@@H](NC(=O)Cc3cccs3)[C@H]2SC1`: the Potency result (in experiment [13]; in experiment [1]; in [4]; with Aromatase (Homo sapiens); in experiment [5]; in experiment [6]) was “inactive” each time. The Potency entry in experiment [7], in experiment [14], in experiment [18], in experiment [8], in [10] and in [11] was “inactive” throughout. The Potency entry in experiment [12] is “inactive”.
